Of roughly 7,900 targets only a part is listed; those with a hit were picked by preference. About 0.6% of all pairs of compound and target were hits.
What was measured:
Test in all cases: log2 fold change, soluble protein after heating vs DMSO (PISA); higher = thermal stabilisation; K562 cells, 10 uM, 30 min; active = over 0.2 and 3.5 SD of the protein, either way, in both replicates (recomputed)
bafetinib = compound: Cc1ccc(NC(=O)c2ccc(CN3CC[C@H](N(C)C)C3)c(C(F)(F)F)c2)cc1Nc1nccc(-c2cncnc2)n1 [bafetinib]
Method in brief: (§1)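 Soluble protein was quantified by TMTpro 16plex LC-MS/MS after channel sums were equalised. It was obtained as the supernatant after 21,000xg for 90 min from pooled aliquots of K562 cells (2×10^6 cells/mL, 10 μM compound, 30 min) heated for 3 min across 48°C-58°C and extracted in PBS with 0.5% NP-40 at 4°C. Thermal stability values are relative to control samples and come from duplicates. They are given as log2 fold changes.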

[1] = compound: Cc1cccc(CC(=O)N2CCc3c2ccc(-c2cn(C)c4ncnc(N)c24)c3F)n1
Method in brief: as §1

nilotinib = compound: Cc1cn(-c2cc(NC(=O)c3ccc(C)c(Nc4nccc(-c5cccnc5)n4)c3)cc(C(F)(F)F)c2)cn1 [nilotinib]
Method in brief: as §1

[2] = compound: Cc1nc(Nc2n[nH]c3c2CN(C(=O)N[C@H](CN(C)C)c2ccccc2)C3(C)C)c2sccc2n1
Method in brief: as §1

dasatinib = compound: Cc1nc(Nc2ncc(C(=O)Nc3c(C)cccc3Cl)s2)cc(N2CCN(CCO)CC2)n1 [dasatinib]
Method in brief: as §1

[3] = compound: Cc1ncc(-c2ccnc(Nc3ccc(S(C)(=O)=O)cc3)n2)n1C(C)C
Method in brief: as §1

[4] = compound: Cn1cc(-c2ccc3c(c2)CCN3C(=O)Cc2cccc(C(F)(F)F)c2)c2c(N)ncnc21
Method in brief: as §1

[5] = compound: Cn1cc(-c2ccc3nnc(C(F)(F)c4ccc5ncccc5c4)n3n2)cn1
Method in brief: as §1

tipifarnib = compound: Cn1cncc1[C@@](N)(c1ccc(Cl)cc1)c1ccc2c(c1)c(-c1cccc(Cl)c1)cc(=O)n2C [tipifarnib]
Method in brief: as §1

mubritinib = compound: FC(F)(F)c1ccc(/C=C/c2nc(COc3ccc(CCCCn4ccnn4)cc3)co2)cc1 [mubritinib]
Method in brief: as §1

[6] = compound: NC(=O)Nc1cc(-c2cccc(F)c2)sc1C(=O)N[C@H]1CCCNC1
Method in brief: as §1

[7] = compound: NC(=O)c1cnc(N[C@@H]2CCCC[C@@H]2N)nc1Nc1cccc(-n2nccn2)c1
Method in brief: as §1

[8] = compound: NC1(c2ccc(-c3nc4ccn5c(=O)[nH]nc5c4cc3-c3ccccc3)cc2)CCC1
Method in brief: as §1

[9] = compound: NCC(=O)Nc1ccc(-n2nc(C(F)(F)F)cc2-c2ccc3c(ccc4ccccc43)c2)cc1
Method in brief: as §1

entinostat = compound: Nc1ccccc1NC(=O)c1ccc(CNC(=O)OCc2cccnc2)cc1 [entinostat]
Method in brief: as §1

vorinostat = compound: O=C(CCCCCCC(=O)Nc1ccccc1)NO [vorinostat]
Method in brief: as §1

citarinostat = compound: O=C(CCCCCCNC(=O)c1cnc(N(c2ccccc2)c2ccccc2Cl)nc1)NO [citarinostat]
Method in brief: as §1

silmitasertib = compound: O=C(O)c1ccc2c(c1)nc(Nc1cccc(Cl)c1)c1ccncc12 [silmitasertib]
Method in brief: as §1

[10] = compound: O=C1NC(=O)C(c2cnc3ccccn23)=C1c1cn2c3c(cc(F)cc13)CN(C(=O)N1CCCCC1)CC2
Method in brief: as §1

[11] = compound: c1cc(OCCN2CCCCC2)cc(-c2n[nH]c3ccc(-c4nnc[nH]4)cc23)c1
Method in brief: as §1

Measured: log2 fold change

U2AF1 isoform 2 (UniProt Q01081)
active: [2] -1.31
inactive: bafetinib 0.037 | [1] -0.06 | nilotinib -0.017 | dasatinib -0.056 | [3] 0.058 | [4] 0.01 | [5] -0.06 | tipifarnib 0.034 | mubritinib -0.099 | [6] -0.174 | [7] -0.017 | [8] 0.058 | [9] -0.096 | entinostat -0.013 | vorinostat -0.021 | citarinostat 0.039 | silmitasertib -0.034 | [10] -0.039 | [11] -0.093

WDR7 (UniProt Q9Y4E6)
Chain of UniProt Q9Y4E6 (Q9Y4E6 whole entry, looked up): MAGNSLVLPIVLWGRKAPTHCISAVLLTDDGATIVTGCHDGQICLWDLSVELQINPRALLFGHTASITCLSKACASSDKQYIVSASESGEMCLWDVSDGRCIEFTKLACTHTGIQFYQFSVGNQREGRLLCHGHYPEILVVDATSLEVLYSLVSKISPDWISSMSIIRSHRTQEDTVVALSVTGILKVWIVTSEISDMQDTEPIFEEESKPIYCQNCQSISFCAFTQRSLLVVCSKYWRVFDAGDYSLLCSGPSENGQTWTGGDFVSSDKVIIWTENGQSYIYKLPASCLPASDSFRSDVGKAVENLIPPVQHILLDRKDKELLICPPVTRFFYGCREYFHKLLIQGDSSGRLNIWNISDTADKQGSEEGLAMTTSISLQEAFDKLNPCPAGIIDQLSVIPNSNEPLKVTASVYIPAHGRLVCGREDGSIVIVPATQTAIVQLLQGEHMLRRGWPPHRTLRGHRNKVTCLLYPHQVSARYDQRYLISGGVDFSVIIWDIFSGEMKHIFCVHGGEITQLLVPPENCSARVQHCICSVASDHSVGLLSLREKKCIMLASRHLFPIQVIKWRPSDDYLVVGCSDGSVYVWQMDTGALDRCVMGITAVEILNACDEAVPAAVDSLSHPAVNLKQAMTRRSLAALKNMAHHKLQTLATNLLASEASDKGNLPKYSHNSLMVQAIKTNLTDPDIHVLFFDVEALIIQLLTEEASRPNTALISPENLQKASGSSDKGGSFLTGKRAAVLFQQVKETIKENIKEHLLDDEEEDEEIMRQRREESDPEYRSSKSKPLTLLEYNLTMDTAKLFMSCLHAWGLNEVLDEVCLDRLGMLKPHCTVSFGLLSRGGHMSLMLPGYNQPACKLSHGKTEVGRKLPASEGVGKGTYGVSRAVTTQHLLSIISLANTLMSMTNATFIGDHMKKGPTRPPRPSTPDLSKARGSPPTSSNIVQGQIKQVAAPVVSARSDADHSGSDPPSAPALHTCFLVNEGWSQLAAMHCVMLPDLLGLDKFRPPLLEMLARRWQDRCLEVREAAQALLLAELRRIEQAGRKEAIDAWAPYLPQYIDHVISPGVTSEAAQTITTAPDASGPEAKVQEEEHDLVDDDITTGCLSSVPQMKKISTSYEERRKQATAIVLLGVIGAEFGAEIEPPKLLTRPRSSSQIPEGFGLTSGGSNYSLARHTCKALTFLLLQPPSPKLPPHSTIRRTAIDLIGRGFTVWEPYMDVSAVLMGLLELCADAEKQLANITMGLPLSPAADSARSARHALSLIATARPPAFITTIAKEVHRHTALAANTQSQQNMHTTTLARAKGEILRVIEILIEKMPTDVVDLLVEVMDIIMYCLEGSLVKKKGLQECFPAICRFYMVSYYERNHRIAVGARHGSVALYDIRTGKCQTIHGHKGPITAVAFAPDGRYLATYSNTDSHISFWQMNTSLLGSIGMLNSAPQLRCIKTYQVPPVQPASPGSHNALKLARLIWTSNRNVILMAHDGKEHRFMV
inactive: bafetinib -0.034 | [1] 0.082 | nilotinib -0.089 | [2] -0.01 | dasatinib -0.058 | [3] -0.034 | [4] 0.085 | [5] -0.084 | tipifarnib 0.058 | mubritinib -0.118 | [6] -0.227 | [7] -0.017 | [8] 0.104 | [9] -0.019 | entinostat 0.008 | vorinostat 0.036 | citarinostat -0.125 | silmitasertib 0.032 | [10] 0.119 | [11] -0.088

TMTC3 (UniProt Q6ZXV5)
inactive: bafetinib -0.07 | [1] -0.02 | nilotinib -0.036 | [2] 0 | dasatinib -0.055 | [3] 0.015 | [4] -0.051 | [5] 0.061 | tipifarnib -0.018 | mubritinib 0.011 | [6] -0.028 | [7] -0.113 | [8] -0.135 | [9] -0.097 | entinostat -0.046 | vorinostat 0.025 | citarinostat 0.005 | silmitasertib 0.025 | [10] -0.037 | [11] -0.089

UBE4A isoform 2 (UniProt Q14139)
Chain of UniProt Q14139 (Q14139 whole entry, looked up): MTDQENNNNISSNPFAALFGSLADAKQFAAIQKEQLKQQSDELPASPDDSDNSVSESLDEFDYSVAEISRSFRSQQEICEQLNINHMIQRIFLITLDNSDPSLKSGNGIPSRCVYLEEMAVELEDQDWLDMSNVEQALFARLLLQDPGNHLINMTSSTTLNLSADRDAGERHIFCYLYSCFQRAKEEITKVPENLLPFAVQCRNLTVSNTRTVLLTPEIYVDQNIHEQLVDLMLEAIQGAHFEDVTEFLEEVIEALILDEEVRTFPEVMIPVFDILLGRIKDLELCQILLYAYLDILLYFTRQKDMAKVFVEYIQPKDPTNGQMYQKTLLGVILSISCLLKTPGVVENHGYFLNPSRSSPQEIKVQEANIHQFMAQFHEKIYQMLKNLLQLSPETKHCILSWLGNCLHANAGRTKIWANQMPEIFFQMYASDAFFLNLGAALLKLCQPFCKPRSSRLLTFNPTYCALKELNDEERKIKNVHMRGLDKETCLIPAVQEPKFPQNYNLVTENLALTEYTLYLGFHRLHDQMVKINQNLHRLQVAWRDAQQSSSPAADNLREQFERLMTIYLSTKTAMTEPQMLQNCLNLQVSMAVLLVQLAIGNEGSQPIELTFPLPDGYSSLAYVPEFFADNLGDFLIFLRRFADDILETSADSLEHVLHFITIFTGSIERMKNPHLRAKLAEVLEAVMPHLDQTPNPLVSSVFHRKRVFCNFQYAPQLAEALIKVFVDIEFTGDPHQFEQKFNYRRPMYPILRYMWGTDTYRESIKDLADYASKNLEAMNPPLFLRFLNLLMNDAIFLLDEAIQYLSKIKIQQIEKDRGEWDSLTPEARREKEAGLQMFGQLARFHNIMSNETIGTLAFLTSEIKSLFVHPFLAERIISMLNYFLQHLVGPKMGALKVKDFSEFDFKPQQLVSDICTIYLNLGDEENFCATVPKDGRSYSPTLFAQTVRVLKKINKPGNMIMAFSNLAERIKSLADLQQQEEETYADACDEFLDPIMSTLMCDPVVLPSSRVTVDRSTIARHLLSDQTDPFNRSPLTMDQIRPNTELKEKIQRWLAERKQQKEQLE
inactive: bafetinib 0.01 | [1] 0.065 | nilotinib -0.111 | [2] -0.162 | dasatinib -0.196 | [3] 0.015 | [4] -0.183 | [5] -0.023 | tipifarnib -0.092 | mubritinib 0.021 | [6] -0.017 | [7] 0.01 | [8] -0.136 | [9] 0.001 | entinostat 0.146 | vorinostat 0.133 | citarinostat 0.059 | silmitasertib 0.117 | [10] 0.026 | [11] -0.014

TTC38 (UniProt Q5R3I4)
active: vorinostat 0.459
inactive: bafetinib -0.012 | [1] 0.021 | nilotinib 0.038 | [2] 0.034 | dasatinib 0.024 | [3] -0.04 | [4] 0.071 | [5] -0.021 | tipifarnib 0.05 | mubritinib 0.322 | [6] 0.038 | [7] 0.113 | [8] -0.263 | [9] -0.09 | entinostat 0.111 | citarinostat -0.243 | silmitasertib -0.156 | [10] 0.042 | [11] 0.313

TNPO3 (UniProt Q9Y5L0)
Chain of UniProt Q9Y5L0 (Q9Y5L0 whole entry, looked up): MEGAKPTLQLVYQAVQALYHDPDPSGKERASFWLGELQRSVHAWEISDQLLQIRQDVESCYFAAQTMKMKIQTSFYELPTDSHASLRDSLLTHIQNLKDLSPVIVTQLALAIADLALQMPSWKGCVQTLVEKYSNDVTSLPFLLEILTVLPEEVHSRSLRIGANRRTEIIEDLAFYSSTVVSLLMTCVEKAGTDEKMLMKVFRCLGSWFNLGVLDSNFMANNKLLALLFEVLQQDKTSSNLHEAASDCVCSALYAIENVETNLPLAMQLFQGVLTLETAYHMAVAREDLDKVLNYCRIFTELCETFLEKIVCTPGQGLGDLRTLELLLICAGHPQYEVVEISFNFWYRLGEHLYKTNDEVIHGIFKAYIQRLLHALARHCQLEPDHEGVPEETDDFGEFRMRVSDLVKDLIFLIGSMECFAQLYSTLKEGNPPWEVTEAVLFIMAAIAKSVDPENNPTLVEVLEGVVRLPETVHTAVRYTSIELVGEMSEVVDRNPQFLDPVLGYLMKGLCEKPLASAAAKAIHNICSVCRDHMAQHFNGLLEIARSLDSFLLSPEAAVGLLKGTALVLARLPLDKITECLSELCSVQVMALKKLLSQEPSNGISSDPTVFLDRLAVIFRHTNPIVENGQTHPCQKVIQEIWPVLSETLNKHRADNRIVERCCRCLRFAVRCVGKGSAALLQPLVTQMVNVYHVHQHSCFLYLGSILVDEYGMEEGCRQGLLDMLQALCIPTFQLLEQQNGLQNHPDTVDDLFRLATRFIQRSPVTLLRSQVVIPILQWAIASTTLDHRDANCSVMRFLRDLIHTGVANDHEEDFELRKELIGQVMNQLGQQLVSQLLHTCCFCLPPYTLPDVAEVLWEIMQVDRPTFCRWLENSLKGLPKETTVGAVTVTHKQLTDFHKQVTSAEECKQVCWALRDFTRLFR
inactive: bafetinib -0.057 | [1] 0.041 | nilotinib -0.052 | [2] -0.123 | dasatinib -0.103 | [3] -0.028 | [4] -0.001 | [5] -0.014 | tipifarnib -0.121 | mubritinib 0.061 | [6] 0.026 | [7] -0.018 | [9] -0.024 | entinostat 0.049 | vorinostat 0.076 | citarinostat 0.058 | silmitasertib -0.024 | [10] -0.06 | [11] -0.059
active: [8] -0.221

VPS8 (UniProt Q8N3P4)
Chain of UniProt Q8N3P4 (Q8N3P4 whole entry, looked up): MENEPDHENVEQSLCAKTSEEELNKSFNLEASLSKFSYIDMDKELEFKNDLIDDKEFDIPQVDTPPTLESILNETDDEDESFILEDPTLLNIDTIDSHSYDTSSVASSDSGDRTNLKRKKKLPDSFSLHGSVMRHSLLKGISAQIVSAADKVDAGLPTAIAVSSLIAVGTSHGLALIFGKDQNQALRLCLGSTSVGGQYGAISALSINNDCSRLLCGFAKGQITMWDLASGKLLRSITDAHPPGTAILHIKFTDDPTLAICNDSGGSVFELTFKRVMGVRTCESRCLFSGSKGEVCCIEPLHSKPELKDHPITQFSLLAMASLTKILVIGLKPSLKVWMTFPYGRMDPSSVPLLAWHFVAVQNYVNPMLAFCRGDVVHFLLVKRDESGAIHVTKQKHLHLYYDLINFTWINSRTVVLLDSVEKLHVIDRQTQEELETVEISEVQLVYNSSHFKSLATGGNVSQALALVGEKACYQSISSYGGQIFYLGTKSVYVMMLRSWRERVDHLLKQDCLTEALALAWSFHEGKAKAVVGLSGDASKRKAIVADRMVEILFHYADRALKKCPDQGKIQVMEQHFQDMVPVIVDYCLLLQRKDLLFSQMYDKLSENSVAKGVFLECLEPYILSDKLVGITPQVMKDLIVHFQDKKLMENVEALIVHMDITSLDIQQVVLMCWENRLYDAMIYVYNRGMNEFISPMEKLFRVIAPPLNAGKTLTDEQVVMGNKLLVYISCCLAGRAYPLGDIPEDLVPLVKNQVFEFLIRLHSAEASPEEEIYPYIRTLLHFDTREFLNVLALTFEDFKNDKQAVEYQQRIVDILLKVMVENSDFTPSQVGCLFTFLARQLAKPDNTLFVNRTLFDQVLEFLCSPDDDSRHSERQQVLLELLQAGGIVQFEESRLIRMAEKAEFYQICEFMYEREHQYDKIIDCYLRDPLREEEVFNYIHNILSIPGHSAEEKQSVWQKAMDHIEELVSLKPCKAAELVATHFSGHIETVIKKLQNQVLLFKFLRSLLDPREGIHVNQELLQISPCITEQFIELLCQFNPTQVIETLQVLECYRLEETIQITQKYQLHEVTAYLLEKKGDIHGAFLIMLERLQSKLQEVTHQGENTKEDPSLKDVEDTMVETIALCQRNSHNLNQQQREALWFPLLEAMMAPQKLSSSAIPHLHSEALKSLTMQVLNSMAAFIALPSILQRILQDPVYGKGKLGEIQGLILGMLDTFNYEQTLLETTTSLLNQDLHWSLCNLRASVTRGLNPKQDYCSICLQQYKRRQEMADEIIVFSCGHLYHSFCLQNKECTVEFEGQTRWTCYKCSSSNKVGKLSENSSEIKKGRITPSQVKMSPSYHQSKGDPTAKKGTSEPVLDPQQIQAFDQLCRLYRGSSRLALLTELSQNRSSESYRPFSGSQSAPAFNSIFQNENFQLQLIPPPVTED
inactive: bafetinib 0.073 | [1] 0.043 | nilotinib -0.162 | [2] -0.018 | dasatinib -0.107 | [3] 0.035 | [4] -0.018 | [5] -0.083 | tipifarnib -0.078 | mubritinib 0.043 | [6] -0.035 | [7] -0.125 | [8] -0.15 | [9] -0.088 | entinostat 0.077 | vorinostat 0.158 | citarinostat -0.004 | silmitasertib 0.078 | [10] -0.006 | [11] -0.012

TSEN2 (UniProt Q8NCE0)
inactive: bafetinib 0.008 | [1] 0.032 | nilotinib -0.05 | [2] -0.112 | dasatinib -0.132 | [3] -0.034 | [4] 0.05 | [5] -0.013 | tipifarnib -0.005 | mubritinib -0.16 | [6] 0.212 | [7] -0.008 | [8] -0.126 | [9] -0.024 | entinostat 0.052 | vorinostat -0.003 | citarinostat 0.005 | silmitasertib 0.197 | [10] -0.015 | [11] 0.008

— the supplement of paper PMC10849652
